Test results: PubChem BioAssay AID1851 (National Center for Advancing Translational Sciences (NCATS), 2009)
“And” between values parts separate entries of the source, which are not always exact repeats. Equal values may be shown once. Hit rate of the full screen: of about 16,000 compounds, about 2,600 (16%) were called active. Inconclusive results (about 20%) are left out. Only a sample is shown. A number with no mark means an inactive call. Calls follow the shape of the dose curve; as a rule, active = well fitted curve in the direction sought with a large enough effect; inconclusive = small, poorly fitted or top-dose-only effect, or effect the other way; inactive = no such curve, though single readings can be large or run the other way.

target: Cytochrome P450 2D6 (Homo sapiens) (UniProt P10635); test: Cytochrome panel assay with activity outcomes; settings: recombinant CYP, pro-luciferin dealkylation, luminescence, p450-cyp2d6; series mostly up to 57.1 µM; activity, negative = inhibition: at the top concentration
Sequence (P10635 whole entry, looked up): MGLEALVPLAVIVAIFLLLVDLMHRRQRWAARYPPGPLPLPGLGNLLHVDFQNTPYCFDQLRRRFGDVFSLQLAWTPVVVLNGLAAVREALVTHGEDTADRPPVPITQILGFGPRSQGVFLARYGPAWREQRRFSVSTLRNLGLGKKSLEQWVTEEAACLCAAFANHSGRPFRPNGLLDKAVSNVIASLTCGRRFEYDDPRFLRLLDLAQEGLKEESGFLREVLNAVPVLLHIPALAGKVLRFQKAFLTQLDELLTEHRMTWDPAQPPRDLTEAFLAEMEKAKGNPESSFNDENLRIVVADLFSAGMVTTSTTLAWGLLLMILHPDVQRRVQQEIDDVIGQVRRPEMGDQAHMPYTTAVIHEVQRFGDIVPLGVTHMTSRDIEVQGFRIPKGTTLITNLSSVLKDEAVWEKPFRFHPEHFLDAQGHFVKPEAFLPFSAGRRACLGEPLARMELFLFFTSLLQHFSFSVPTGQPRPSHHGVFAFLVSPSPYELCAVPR
Procedure: The P450 gene superfamily is involved in the metabolism and clearance of xenobiotics. This assay used various human CYP P450 isozymes to measure the dealkylation of various pro-luciferin substrates to luciferin. The luciferin is then measured by luminescence after the addition of a luciferase detection reagent. Pro-luciferin substrate concentration in the assay was equal to its KM for its CYP P450 isozyme. Inhibitors and some substrates limit the production of luciferin, and decrease measured luminescence.
NCGC Assay Protocol Summary:
1, Reagent, 2 uL, Isozyme and Pro-Luciferin
2, Library compounds, 23 nl, 40 uM to 0.24 nM dilution series
3, Controls, 23 nl, Isozyme specific inhibitor
4, Reagent, 2 uL, NADPH regeneration solution
5, Incubation time, 60 min, Isozyme specific temperature
6, Reagent, 4ul, Detection reagent
7, Incubation time, 20 min, Isozyme specific temperature
8, Detection, 1 sec, ViewLux luminescent read
The luciferase-based P450-GloTM Screening Systems were obtained from Promega (Madison, WI) for CYP 1A2 (V9770), CYP 2C9 (V9790), CYP2 C19 (V9880), CYP 2D6 (V9890), and CYP 3A4 Luciferin-PPXE (V9910) and were adapted for 1,536-well microplates and an automated protocol. The control compounds furafylline for 1A2 (F124), sulfaphenazole for CYP 2C9 (S0758), ketoconazole for CYP 2C19 (K1003), quinidine for 2D6 (Q3625), and ketoconazole for 3A4 (K1003) were purchased from Sigma Aldrich (St. Louis, MO). Recombinant P450 enzymes were obtained from baculovirus constructs expressed in insect cells (BD/Gentest).
Medium-binding white solid Kalypsys plates used. Mixtures kept on ice. 1A2: 10 nM 1A2, 100 uM Luc-ME, 100 mM KPO4; 2C9: 10 nM 2C9, 100 uM Luc-H, 25 mM KPO4; 2C19: 5 nM 2C19, 10 uM Luc-H EGE, 50 mM KPO4; 2D6: 5 nM 2D6, 30 uM Luc-ME EGE, 100 mM KPO4; 3A4: 10 nM, 25 uM Luc-PPXE. All amounts are reflected in their final concentration, working concentration is 2x.
NADPH regeneration solution: 1.3 mM NADP+, 3.3 mM glucose-6-phosphate, 3.3 mM MgCl2, 0.4 U/mL glucose-6-phosphate dehydrogenase for all isozymes, 200 mM KPO4 for 3A4. Mixture prepared at RT but kept on ice during automated run.
RT incubation in auxilliary plate hotel for 1A2, 2D6, and 3A4; 37C for 2C9 and 2C19.
Keywords: P450, CYP1A2, CYP2C19, CYP2C9, CYP2D6, CYP3A4, Luciferase, MLSMR, MLSCN, NIH Roadmap, qHTS, NCGC
% is scaled to controls: 0 for no effect and ±100 for the full control effect.

Compound | AC50 | activity, negative = inhibition
Cc1cc(C)cc(-n2c(C)cc(C=C(C#N)C#N)c2C)c1 | – | 25.6%
O=C(N/N=C/c1ccc(OCc2ccccc2)cc1)c1cccs1 | – | -1.86%
Nc1nnc(CC(=O)N/N=C/c2cccc([N+](=O)[O-])c2)s1 | – | -21.2%
O=C(O)NCC1CCCCC1 (tested in a mixture with another compound) | 3.98 µM (active) | –
CC/C(=N/Nc1ccccc1)c1cnnc(SC)n1 | – | -10.2%
C=CCSc1nc2ccccc2c(=O)n1Cc1ccco1 | – | -11.2% [at 11.4 µM]
CC(=O)c1cnc2cc(C)nn2c1C | – | -4.17%
O=C(Oc1ccccc1)N1CCC2(CC1)CN(c1ccccc1)C2 | – | 0.533%
CN(C)c1ncnc2ccc(-c3ccccc3C#N)cc12 | – | -2.25%
O=c1cnc2cnc(N3CCNCC3)nc2n1Cc1ccc(F)cc1 | – | -9.2%
CCc1ccccc1NC(=O)c1ccc(-n2c(C)ccc2C)cc1 | – | -24.8%
CC(=O)NCCNc1nc(-c2ccc(C(=O)N(C)C)cc2)nc2ccccc12 | – | -4.75%
CCC(=O)NC(=S)N1CCN(c2ccc([N+](=O)[O-])cc2Cl)CC1 | – | -14.4%
c1ccc(CCSc2nccn2-c2ccccc2)cc1 | 1.41 µM (active) | –
CC(=O)Nc1nnc(SCc2ccc(F)cc2)s1 | – | -0.935%
Cc1nc2cnc(Nc3ccccc3)nc2n(CCc2ccccc2)c1=O | – | -2.78%
COc1ccc(-n2c(=O)c(-c3cccc(C#N)c3)nc3cnc(N4CCNCC4)nc32)cc1 | – | -4.03%
O=C(NNc1cccc(Cl)n1)Nc1ccccc1Cl | – | -31.9%
N[C@]1(C(=O)O)CCc2cc(P(=O)(O)O)ccc21 | – | 12.2%
CN1CCN(c2ncncc2-c2ccc(N(C)C)cc2)CC1 | 10 µM (active) | –
COC(=O)c1ccc(/C=N\NC(=O)c2ccc(C)cc2Cl)cc1 | – | 7.06%
Cc1ccc(-n2c3c(c(=O)[nH]c2=O)C(NS(=O)(=O)c2ccc(C)cc2)(C(F)(F)F)C(=O)N3)cc1 (configuration not stated) | – | -0.859%
CC(=O)Nc1ccc(C#Cc2ccc(NC(C)=O)cc2)cc1 | – | 1.93%
O=C(COC(=O)COc1ccccc1)Nc1ccc(OC(F)(F)F)cc1 | – | 11.3%
NC(=O)C1(N2CCCCC2)CCN(C(=S)Nc2ccc(Cl)cc2)CC1 | – | 18.5%
N#Cc1c(NC(=O)CCC(=O)O)ccc2ccccc12 | – | 7.11% [at 11.4 µM]

Compound | AC50 | activity, negative = inhibition
O=C(O/N=C\c1ccc(N2CCCCC2)c([N+](=O)[O-])c1)c1c(F)cccc1F | – | 7.86%
COc1ccc(/C(C)=N/NC(=O)c2ccc(N(C)C)cc2)cc1 | – | -6.35%
Cc1ccc(CSc2nc3c(c(SCC(=O)O)n2)CCCC3)cc1 | – | 22.3%
CCc1ccc2c(-c3cccc(Cl)c3)nc(=O)n(CC)c2n1 | – | -15%
CC(=O)Nc1ccc(OCC(O)Cn2c3ccccc3c3ccccc32)c(C)c1 (configuration not stated) | 14.1 µM (active) | –
Oc1ccccc1CNn1cnnc1 | – | 17.8%
CCOC(=O)c1nnc(-c2ccccc2)nc1NCc1ccccc1 | – | -17.8%
CCOC(=O)NC(NC(=O)OCC)C(=O)c1ccc(F)cc1 | – | 3.08%
O=C(NC(C(=O)c1ccccc1)n1cnccc1=O)c1ccccc1 (configuration not stated) | – | -12.4%
Cc1cnc(CNc2ccnc(-c3ccoc3)n2)cn1 | – | -4.01%
Cc1ccc(CN2CC34C=CC(O3)C(C(=O)NCc3ccco3)C4C2=O)cc1 (configuration not stated) | – | -23.4%
COc1ccc(CNc2ncncc2-c2cccnc2)c(OC)c1 | 15.8 µM (active) | –
CC(Oc1ccc(-c2ccccc2)c(F)c1)c1ccn(S(=O)(=O)c2ccc(Cl)cc2)n1 (configuration not stated) | – | -8.63%
CCCC(=O)NNC(=O)Nc1ccccc1 | – | 0.27%
O=c1[nH]c2cc(Cl)ccc2c(O)c1-c1cccc(Oc2ccccc2)c1 | 6.31 µM (active) | –
O=C(/C=C/c1ccccc1)NNC(=O)c1cccnc1 | – | -3.07%
Cc1nc2cncnc2n(C2CC2)c1=O | – | -3.46%
C[C@H](N)C(=O)OC(C)(C)Cc1ccc(Cl)cc1 | 12.6 µM (active) | –
O=C(Nc1cccc(NC(=O)N2CCN(c3ccccc3)CC2)c1)N1CCN(c2ccccc2)CC1 | – | -13.9%
CCc1nnc(NC(=O)c2cc(-c3ccccc3)nn2-c2ccccc2)s1 | – | -15.9%
C/C(CCN1CCc2nc(-c3ccccc3)c(-c3ccccc3)cc2C1)=N\O[C@@H](C)c1cc(-c2c(C)cc(C)cc2C)no1 | – | 8.64% [at 11.4 µM]
Cc1ccc(NC(=O)CCc2c(C)nc3ncnn3c2C)nc1 | – | 4.12%
COc1cccc([C@@H]2Oc3ccc(OC)cc3/C(=N/O[C@@H](C)c3cn([C@H]4COC[C@H]4O)nn3)[C@@H]2O)c1 | – | -18.2% [at 11.4 µM]
O=C(NC1(C(F)(F)F)NC(=O)N(Cc2cccnc2)C1=O)c1ccccc1 (configuration not stated) | – | -26%
CC(=O)Nc1cccc(NC(=O)C2CCCN2C(=O)Nc2ccccc2C)c1 (configuration not stated) | – | -10.4%
Cc1nc(NS(=O)(=O)c2ccccc2C)c2c3c(sc2n1)CCC3 | – | -4.47%

Compound | AC50 | activity, negative = inhibition
COc1cnc(-c2ccccn2)nc1Oc1ccc(Cl)c2ccccc12 | – | -13.3%
COc1ccccc1CNc1ncncc1-c1cccc(C#N)c1 | 15.8 µM (active) | –
Cc1cccc(C)c1NC(=O)C(c1ccc(Cl)cc1Cl)N1CCCCC1 (configuration not stated) | 10 µM (active) | –
COc1ncc2nc(-c3cn(C)c4ccccc34)c(=O)n(-c3ccccc3)c2n1 | – | 3.2%
Cc1n[nH]c(C)c1S(=O)(=O)N1CCC(C(=O)O)CC1 | – | 9.86%
N#Cc1c2c(c(-n3cnc4ccccc43)n3c1nc1ccccc13)CCC2 | – | 1.48%
Cc1ccc2c(c1)nnn2C1CCN(CC(=O)N2c3ccccc3CC2C)CC1 (configuration not stated) | 25.1 µM (active) | –
CCOC(=O)C1=C(c2ccccc2)N=c2s/c(=C\c3ccc(O)cc3)c(=O)n2C1c1cccs1 (configuration not stated) | – | -6.93%
C[C@@H](CNC(N)=O)NC(N)=O | – | -3.67% [at 11.4 µM]
N[C@@H](Cc1c[nH]c2ccccc12)C(=O)O | – | 0.396%
C=CCN1CCN(c2nc3ccccc3nc2C#N)CC1 | 1.26 µM (active) | –
CC1(C)[C@@H]2CC[C@]1(CC(=O)O)[C@H](Cl)C2 | – | 6.22% [at 11.4 µM]
Cc1ccc(N=Cc2cc(C)n(C3CCCC3)c2C)cc1 | 15.8 µM (active) | –
CN(C)c1nc(N)c(C(=O)N=C(N)N)nc1Cl | – | -8.15%
CN(C)Cc1ccccc1-c1nc(N2CCOCC2)c2ccccc2n1 | 7.94 µM (active) | –
CCCCCc1nc2c(=O)[nH]c3ccccc3c2o1 | – | -9.54%
Cc1ccc(CS(=O)(=O)Cc2ccc(C(=O)NCC3CCCO3)o2)cc1 (configuration not stated) | – | -6.61%
CC(=O)NCCNc1ncncc1-c1ccccc1C(F)(F)F | – | -20.6%
Cc1cccc(NC(=O)CCS(=O)(=O)c2cccc3nsnc23)c1C | – | -24.2%
COc1ccc(/C=N/NC(=O)C2CCN(c3ncc(C(F)(F)F)cc3Cl)CC2)cc1 | – | -8.71%
CCOc1ccc2[nH]c(=O)c(CN(CCc3ccccc3)C(=O)N3CCOCC3)cc2c1 | – | -16.1%
CN(C)Cc1ccccc1-c1cc(NCc2cccs2)ncn1 | 2 µM (active) | –
CCNc1ncc2nc(-c3cc(F)cc(F)c3)c(=O)n(C[C@H]3CCCO3)c2n1 | 0.158 µM (active) | –
Nc1ccc(O)c(C(=O)O)c1 | – | -14.1% [at 25.6 µM]
COc1ccccc1CNc1ccnc(-c2ccc3c(c2)OCO3)n1 | 0.794 µM (active) | –
c1cncc(-c2ccc3ncnc(NC4CCNCC4)c3c2)c1 | – | -8.56%

Compound | AC50 | activity, negative = inhibition
COCC(=O)N1CCC2(CCCN(C(=O)Nc3ccc(OC)cc3)C2)CC1 | – | 7.58%
CCCC(=O)N1c2ccccc2C(N(C(C)=O)c2ccccc2)CC1C (configuration not stated) | – | -4.05%
O=C(Nc1ccc(-c2csc(-c3ccccc3)n2)cc1)c1ccccc1Cl | – | 19.1%
Cc1cccc(-c2noc(-c3cc4ccccc4oc3=O)n2)c1 | – | -19.7%
CSc1ccc2c(c1)[C@H](N1CCN(C)CC1)Cc1ccccc1S2 | 3.98 µM (active) and 1.58 µM (active) and 316 nM (active) | –
CCOc1ccc(NC(=O)c2ccc(Br)o2)c([N+](=O)[O-])c1 | – | -3.66%
CCCC[C@@H]1C[C@H]1C(NC(=O)c1ccccc1)c1ccccc1C(F)(F)F (some centres not stated) | – | 11.1%
CCNc1ncc2nc(-c3ccc(OC)cc3)c(=O)n(Cc3ccc(F)cc3)c2n1 | – | 6.64%
Cc1ccc(OC(=O)c2ccc(N3CCOCC3)c([N+](=O)[O-])c2)cc1 | – | -15.1%
O=C(CSc1nnc(-c2ccccn2)n1Cc1ccco1)Nc1ccc2c(c1)OCO2 | – | -27.1%
O=c1ccc(NS(=O)(=O)c2ccccc2)cn1Cc1ccc(Cl)c(Cl)c1 | 14.1 µM (active) | –
CC12CCC(C(=O)Nc3ccccc3Br)(C/C1=N\O)C2(C)C (configuration not stated) | – | 8.66%
COc1ccc(O)c(/C=N/NC(=O)c2ccc(OCc3cccc(Br)c3)cc2)c1 | – | -5.88%
CC(C)OCCCn1c(=S)[nH]c2ncccc2c1=O | – | -7.67%
O=C(c1cnccn1)N1CCC[C@@]2(CCN(Cc3cc(C(F)(F)F)cc(C(F)(F)F)c3)C2)C1 | 3.16 µM (active) | –
Cc1ccc2c(c1)N[C@H](c1ccc(C(=O)O)cc1)c1cccn1-2 | – | -2.93% [at 11.4 µM]
O=C(CCCCCN1C(=O)c2ccccc2C1=O)NCc1ccccn1 | – | -2.31%
COc1ccc(NC(=O)N2CC3(CCN(S(=O)(=O)c4ccccc4)CC3)C2)cc1 | – | -4.48%
CCCC/C=C/C(NC(=O)Oc1cccc(C(F)(F)F)c1)c1ccccc1 (configuration not stated) | 1 µM (active) | –
CCC/C=C(\CCC)C(NC(=O)OCC(C)C)c1ccc(C(=O)OC)cc1 (configuration not stated) | inactive | –
CC1(C)CC(O)CC(C)(C)N1CC(O)COCCOc1ccc(Br)cc1 (configuration not stated) | 14.1 µM (active) | –
CC(C)CO/N=C1/C[C@@H](O)[C@@H](O)[C@@H]2[C@@H]3C(=O)N(C[C@@H]4CCCO4)C(=O)[C@H]3CC[C@H]12 | – | -1.45% [at 11.4 µM]
N[C@@H](Cc1nn[nH]n1)C(=O)O | – | 7.47% [at 11.4 µM]
O=c1oc2cc(N=Cc3ccc4c(c3)OCO4)ccc2c2ccccc12 | – | 4.96% [at 11.4 µM]
